Measurements published in the supplement of paper PMC8728848.
The sample as a whole holds a higher share of the strongest signals than the screen did.

Experiments:
Experiment in all cases: glycan array binding signal (z-score within array); higher = stronger binding
Conditions in all cases: glycan notation: IUPAC condensed, linker removed
[1] = target: Gal(b1-4)GlcNAc(b1-3)Gal(b1-4)GlcNAc(b1-3)Gal(b1-4)GlcNAc(b1-2)[Gal(b1-4)GlcNAc(b1-3)Gal(b1-4)GlcNAc(b1-3)Gal(b1-4)GlcNAc(b1-6)]Man(a1-6)[Gal(b1-4)GlcNAc(b1-3)Gal(b1-4)GlcNAc(b1-3)Gal(b1-4)GlcNAc(b1-2)Man(a1-3)]Man(b1-4)GlcNAc(b1-4)[Fuc(a1-6)]GlcNAc
In short: (§1)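 Glycan array binding is given as a within-array Z-score, which can be read as non-binding when negative. The arrays, 3228 of them, came from the Consortium for Functional Glycomics database and were retained only where the protein sequence was available. Z-scores were averaged across arrays of the same protein sequence at different concentrations or buffers and across linkers.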

[2] = target: Gal(b1-4)GlcNAc(b1-3)Gal(b1-4)GlcNAc(b1-3)Gal(b1-4)GlcNAc(b1-3)Gal(b1-4)GlcNAc(b1-3)Gal(b1-4)GlcNAc(b1-2)[Gal(b1-4)GlcNAc(b1-3)Gal(b1-4)GlcNAc(b1-3)Gal(b1-4)GlcNAc(b1-3)Gal(b1-4)GlcNAc(b1-3)Gal(b1-4)GlcNAc(b1-6)]Man(a1-6)[Gal(b1-4)GlcNAc(b1-3)Gal(b1-4)GlcNAc(b1-3)Gal(b1-4)GlcNAc(b1-3)Gal(b1-4)GlcNAc(b1-3)Gal(b1-4)GlcNAc(b1-2)Man(a1-3)]Man(b1-4)GlcNAc(b1-4)[Fuc(a1-6)]GlcNAc
In short: as §1

[3] = target: Gal(b1-4)GlcNAc(b1-3)GalNAc
In short: as §1

[4] = target: Gal(b1-4)GlcNAc(b1-6)[Gal(b1-4)GlcNAc(b1-3)]GalNAc
In short: as §1

Gal3S4S(b1-4)GlcNAc = target: Gal3S4S(b1-4)GlcNAc
In short: as §1

Gal4S(b1-4)GlcNAc = target: Gal4S(b1-4)GlcNAc
In short: as §1

GalNAc(a1-3)GalNAc = target: GalNAc(a1-3)GalNAc
In short: as §1

[5] = target: GalNAc(b1-3)Gal(a1-4)Gal(b1-4)GlcNAc(b1-3)Gal(b1-4)Glc
In short: as §1

GalNAc(b1-3)GalNAc = target: GalNAc(b1-3)GalNAc
In short: as §1

GalNAc(b1-3)GlcNAc = target: GalNAc(b1-3)GlcNAc
In short: as §1

GalNAc3S(b1-4)GlcNAc3S = target: GalNAc3S(b1-4)GlcNAc3S
In short: as §1

[6] = target: GlcNAc(a1-6)Gal(b1-4)GlcNAc
In short: as §1

[7] = target: GlcNAc(b1-3)Gal(b1-4)GlcNAc(b1-2)[GlcNAc(b1-3)Gal(b1-4)GlcNAc(b1-6)]Man(a1-6)[GlcNAc(b1-3)Gal(b1-4)GlcNAc(b1-2)Man(a1-3)]Man(b1-4)GlcNAc(b1-4)GlcNAc
In short: as §1

[8] = target: GlcNAc(b1-3)Gal(b1-4)GlcNAc(b1-3)Gal(b1-4)GlcNAc(b1-3)Gal(b1-4)GlcNAc(b1-2)Man(a1-3)[GlcNAc(b1-3)Gal(b1-4)GlcNAc(b1-3)Gal(b1-4)GlcNAc(b1-3)Gal(b1-4)GlcNAc(b1-2)Man(a1-6)]Man(b1-4)GlcNAc(b1-4)GlcNAc
In short: as §1

[9] = target: GlcNAc(b1-3)[GlcNAc(b1-6)]GalNAc
In short: as §1

Kdn(a2-3)Gal(b1-3)GalNAc = target: Kdn(a2-3)Gal(b1-3)GalNAc
In short: as §1

Kdn(a2-3)Gal(b1-4)Glc = target: Kdn(a2-3)Gal(b1-4)Glc
In short: as §1

[10] = target: Man(a1-3)[Man(a1-6)]Man(a1-6)[Man(a1-3)]Man(b1-4)GlcNAc(b1-4)GlcNAc
In short: as §1

[11] = target: Neu5Ac(a2-3)Gal(b1-3)GalNAc(b1-3)Gal(a1-4)Gal(b1-4)Glc
In short: as §1

[12] = target: Neu5Ac(a2-3)Gal(b1-3)GlcNAc
In short: as §1

[13] = target: Neu5Ac(a2-3)Gal(b1-3)GlcNAc(b1-2)Man
In short: as §1

[14] = target: Neu5Ac(a2-3)Gal(b1-3)GlcNAc(b1-2)Man(a1-3)[GlcNAc(b1-4)][Neu5Ac(a2-3)Gal(b1-3)GlcNAc(b1-2)Man(a1-6)]Man(b1-4)GlcNAc(b1-4)GlcNAc
In short: as §1

[15] = target: Neu5Ac(a2-3)Gal(b1-4)GlcNAc(b1-2)Man(a1-3)[Neu5Ac(a2-3)Gal(b1-4)GlcNAc(b1-2)Man(a1-6)]Man(b1-4)GlcNAc(b1-4)[Fuc(a1-6)]GlcNAc
In short: as §1

[16] = target: Neu5Ac(a2-6)Gal(b1-4)GlcNAc(b1-2)Man(a1-3)[Neu5Ac(a2-6)Gal(b1-4)GlcNAc(b1-2)Man(a1-6)]Man(b1-4)GlcNAc(b1-4)[Fuc(a1-6)]GlcNAc
In short: as §1

[17] = target: Neu5Ac(a2-6)Gal(b1-4)GlcNAc(b1-2)[Neu5Ac(a2-6)Gal(b1-4)GlcNAc(b1-4)]Man(a1-3)[GlcNAc(b1-4)][Neu5Ac(a2-6)Gal(b1-4)GlcNAc(b1-4)Man(a1-6)]Man(b1-4)GlcNAc(b1-4)GlcNAc
In short: as §1

[18] = target: Neu5Ac(a2-6)Gal(b1-4)GlcNAc(b1-3)Gal(b1-4)[Fuc(a1-3)]GlcNAc(b1-3)Gal(b1-4)[Fuc(a1-3)]GlcNAc
In short: as §1

[19] = target: Neu5Ac(a2-6)Gal(b1-4)GlcNAc(b1-3)GalNAc
In short: as §1

[20] = target: Neu5Ac(a2-8)Neu5Ac(a2-3)Gal(b1-3)GalNAc(b1-4)[Neu5Ac(a2-8)Neu5Ac(a2-3)]Gal(b1-4)Glc
In short: as §1

[21] = target: Neu5Gc(a2-8)Neu5Gc(a2-3)Gal(b1-4)GlcNAc
In short: as §1

B1: GS7807G-bfa-506-18-506 (Bacteroides fragilis) (protein)
chain: ASCDKFDEINTDPDATTKVTSSLLATGLLLDITSSSASKSFIYDELLAKQMAWGESMEDYQYNVFGRSGFGGYTTLINAQKMVESVSDDNVNAYDGLAHFIKAYKIFYMSMEMGDLPYEEALQGELGLVRPKYNTQKEVMNFILSDLETAYELFSTAKDFDGDPILGGSISKWKKATTAFQLKVLMHLSKKESDADLKVKERFARIVASGSLMESNEDNLQMKYADKANTVYPFHNTNTKHAGYAMLSTMLIDKFKATGDIRMFYYAKPAKAKLNEGVTADSWDAYIGTDPSLPFEQIEKAYATEQYSGFNARYTDYPSGEPVVRLGYAEQNFILAEAAVRGWISGDASAYYKKAIRAHMEFIASNTPDEEVYHHGHPITEEAIAAFLETPAIQLSGEKEEDIEKILTQRYLASFMQHPYDVYYDYRRTGYPVLPINPATNRNTMNDRLPMRWMYPKSESDYNLEHQNEALERQFGGVDDVNKLMWILQ
glycan array binding signal (z-score) [1]: 2.78 | glycan array binding signal (z-score) [2]: 4.67 | glycan array binding signal (z-score) [3]: -0.443 | glycan array binding signal (z-score) [4]: 1.86 | glycan array binding signal (z-score) (Gal3S4S(b1-4)GlcNAc): -0.454 | glycan array binding signal (z-score) (Gal4S(b1-4)GlcNAc): -0.273 | glycan array binding signal (z-score) (GalNAc(a1-3)GalNAc): -0.209 | glycan array binding signal (z-score) [5]: -0.567 | glycan array binding signal (z-score) (GalNAc(b1-3)GalNAc): -0.744 | glycan array binding signal (z-score) (GalNAc(b1-3)GlcNAc): 0.616 | glycan array binding signal (z-score) (GalNAc3S(b1-4)GlcNAc3S): -0.726 | glycan array binding signal (z-score) [6]: -0.271 | glycan array binding signal (z-score) [7]: 0.698 | glycan array binding signal (z-score) [8]: 0.543 | glycan array binding signal (z-score) [9]: -0.871 | glycan array binding signal (z-score) (Kdn(a2-3)Gal(b1-3)GalNAc): -0.399 | glycan array binding signal (z-score) (Kdn(a2-3)Gal(b1-4)Glc): -0.306 | glycan array binding signal (z-score) [10]: 3.61 | glycan array binding signal (z-score) [11]: -0.786 | glycan array binding signal (z-score) [12]: -0.636 | glycan array binding signal (z-score) [13]: 2.81 | glycan array binding signal (z-score) [14]: -0.528 | glycan array binding signal (z-score) [15]: -0.269 | glycan array binding signal (z-score) [16]: 4.41 | glycan array binding signal (z-score) [17]: -0.864 | glycan array binding signal (z-score) [18]: -0.153 | glycan array binding signal (z-score) [19]: 2.85 | glycan array binding signal (z-score) [20]: 0.197 | glycan array binding signal (z-score) [21]: -0.712
